# Several values for one entry are separate records, joined by “and”; a condition that tells them apart may be missing. Equal entries are not always repeated. Inconclusive results are not listed. Activity calls are given as the source filed them. The call rests on the fitted dose curve; in most records, active means well fitted curve in the direction sought with a large enough effect; inconclusive means small, poorly fitted or top-dose-only effect, or another doubt; inactive means no such curve, though single readings can be large; an effect the other way counts as inactive or inconclusive.
# Legend:
# [1] = qHTS for Inhibitors of Ubiquitin-specific Protease USP2a Using CHOP2 as the Reporter: K633 Counterscreen (AID 652168); further: series mostly up to about 57 µM
# Outline: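 Detection-system control: fluorescence of K48-linked DiUb-4IQF substrate (100 nM as added) tracked over time, Ex 525/Em 598, with pinned compounds and no enzyme, in pH 8 Tris buffer containing beta-mercaptoethanol and 0.05% Chaps.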
# [2] = qHTS for Inhibitors of Ubiquitin-specific Protease USP2a Using CHOP2 as the Reporter: Cytotox Assay (AID 652170); further: nearly all actives have a fitted effect of over 70% in size; further: potency means the concentration at half of the fitted maximal effect
# Outline: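 Cytotoxicity read as ATP luminescence (CellTiter-Glo) after 72 hr compound treatment at 37 deg C. Cells: HCT116, 600/well in DMEM plus 10% FBS. Normalization between DMSO-treated cells and cell-free wells.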
# [3] = target: Ubiquitin carboxyl-terminal hydrolase 2 (Homo sapiens) (UniProt O75604); experiment: qHTS for Inhibitors of Ubiquitin-specific Protease USP2a Using CHOP2 as the Reporter: K484 Substrate (AID 652173);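 further: cleavage of internally quenched K48 di-ubiquitin substrate measured as rising fluorescence over time; nearly all actives have a fitted effect of over 70% in size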; further: potency means the concentration at half of the fitted maximal effect
# Sequence of Ubiquitin carboxyl-terminal hydrolase 2 (Homo sapiens) (O75604 whole entry, looked up): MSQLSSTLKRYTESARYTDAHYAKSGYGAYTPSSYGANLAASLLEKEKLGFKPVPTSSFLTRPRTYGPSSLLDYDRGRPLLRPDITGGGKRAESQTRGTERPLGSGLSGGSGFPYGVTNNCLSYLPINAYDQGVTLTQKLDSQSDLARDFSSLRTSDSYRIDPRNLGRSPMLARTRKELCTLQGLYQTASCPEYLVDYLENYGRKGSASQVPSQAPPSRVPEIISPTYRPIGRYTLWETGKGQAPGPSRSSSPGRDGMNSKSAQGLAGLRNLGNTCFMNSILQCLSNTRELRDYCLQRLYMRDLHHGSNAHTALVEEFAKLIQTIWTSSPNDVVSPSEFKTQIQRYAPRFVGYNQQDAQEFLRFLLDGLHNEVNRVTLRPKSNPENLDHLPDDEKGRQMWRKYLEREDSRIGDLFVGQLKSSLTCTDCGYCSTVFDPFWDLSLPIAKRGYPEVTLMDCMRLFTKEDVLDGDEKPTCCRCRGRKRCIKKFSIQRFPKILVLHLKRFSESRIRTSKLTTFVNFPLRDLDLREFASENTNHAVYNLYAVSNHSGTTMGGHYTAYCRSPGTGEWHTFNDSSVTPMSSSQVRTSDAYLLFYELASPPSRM
# Outline: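 Kinetic fluorescence (Ex 525/Em 598) tracked cleavage of an internally quenched K48 di-ubiquitin substrate, added as a 100 nM solution. The enzyme was added as a 5 nM USP2 solution before compound pinning, with no-enzyme controls. Buffer: Tris pH 8, beta-mercaptoethanol, CHAPS.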
Compound,outcome [1],Potency [2],Potency [3]
Cc1ccc(S(=O)(=O)Nc2cnccc2C(=O)Nc2nc(-c3nc4ccccc4s3)cs2)cc1,inactive,inactive,1.72 µM (active)
Cc1ccc(-c2cc(C(=O)Nc3ccc([N+](=O)[O-])cc3)c3ccccc3n2)cc1C,inactive,,13.7 µM (active)
O=C(Nc1ccc(S(=O)(=O)Nc2nccs2)cc1)c1ccnc2ccccc12,inactive,inactive,21.7 µM (active)
Cc1ccc(S(=O)(=O)Nc2cnccc2C(=O)Nc2nc(-c3cccc(Cl)c3)cs2)cc1,inactive,23.5 µM (active),2.17 µM (active)
O=C(Nc1nc(-c2ccccc2)cs1)c1ccncc1NS(=O)(=O)c1ccc(F)c(F)c1,inactive,inactive,2.17 µM (active)
O=C(O)C1CCC(C(=O)Nc2ccc([S+](=O)([O-])Nc3nccs3)cc2)CC1 (centres undefined),inactive,,inactive
N#Cc1ccccc1S(=O)(=O)Nc1cnccc1C(=O)Nc1nc(-c2ccccc2)cs1,inactive,,7.69 µM (active)
Cc1ccc(S(=O)(=O)Nc2cnccc2C(=O)Nc2nc(-c3ccc(C)c(C)c3)cs2)cc1,inactive,,2.73 µM (active)
Cc1cc(S(=O)(=O)Nc2cnccc2C(=O)Nc2nc(-c3ccccc3)cs2)c(C)o1,inactive,,3.43 µM (active)
N#Cc1ccc(S(=O)(=O)Nc2cnccc2C(=O)Nc2nc(-c3ccccc3)cs2)cc1,inactive,inactive,2.43 µM (active)
O=S(=O)(Nc1nccs1)c1ccc(Nc2nc(-c3ccc(Cl)c(Cl)c3)cs2)cc1,inactive,inactive,27.3 µM (active)
O=C(Nc1nc(-c2ccccc2)cs1)c1ccncc1NS(=O)(=O)c1ccc(F)cc1F,inactive,inactive,3.06 µM (active)
Cc1ccc(-c2csc(NC(=O)c3ccncc3NS(=O)(=O)c3ccc(C)cc3)n2)cc1,inactive,,1.22 µM (active)
O=S(=O)(Nc1nccs1)c1ccc(Nc2nc(-c3ccc(F)cc3)cs2)cc1,inactive,,3.06 µM (active) and 9.68 µM (active)
O=C(Nc1nc(-c2ccccc2)cs1)c1ccncc1NS(=O)(=O)c1ccc2ccccc2c1,inactive,,1.37 µM (active)
Cc1ccc(-c2cc(C(=O)Nc3ccc(C(N)=O)cc3)c3ccccc3n2)cc1C,inactive,,21.7 µM (active)
N#Cc1cnc(NS(=O)(=O)c2ccc(NC(=O)Cc3ccc(F)c(Cl)c3)cc2)s1,inactive,,15.3 µM (active)
O=C(Nc1nc(-c2ccccc2)cs1)c1ccncc1NS(=O)(=O)c1ccc(F)cc1,inactive,,3.06 µM (active)
CC(C)(C)NC(=O)N1CCC(C(=O)Nc2ccc([S+](=O)([O-])Nc3nccs3)cc2)CC1,inactive,,inactive
Cc1ccc(S(=O)(=O)Nc2cc(Cl)c(Cl)cc2C(=O)Nc2nc(-c3ccccc3)cs2)cc1,inactive,5.26 µM (active),1.37 µM (active)
O=C(Nc1nc(-c2ccc(F)cc2)cs1)c1ccncc1NS(=O)(=O)c1ccc(F)cc1,,inactive,4.85 µM (active)
Cc1ccc(NC(=O)c2cc(-c3ccc(C)c(C)c3)nc3ccccc23)cc1,,inactive,
O=C(Nc1nc(-c2ccccc2)cs1)c1ccncc1NS(=O)(=O)c1ccc(F)cc1Cl,inactive,,1.93 µM (active)
Nc1cccc(S(=O)(=O)Nc2cnccc2C(=O)Nc2nc(-c3ccccc3)cs2)c1,,inactive,13.7 µM (active)

Compound,outcome [1],Potency [2],Potency [3]
Cc1ccc(S(=O)(=O)Nc2cnccc2C(=O)Nc2ccc(C#N)cc2)cc1,inactive,inactive,21.7 µM (active)
COc1ccc(-c2csc(NC(=O)c3ccncc3NS(=O)(=O)c3ccc(C)cc3)n2)cc1,inactive,,2.17 µM (active)
COCOC1CCC(C(=O)Nc2ccc([S+](=O)([O-])Nc3nccs3)cc2)CC1 (centres undefined),inactive,inactive,inactive
Cc1ccc(S(=O)(=O)Nc2cnccc2C(=O)Nc2nc(-c3ccccc3)cs2)cc1,inactive,18.7 µM (active),2.17 µM (active) and 1.72 µM (active)
Cc1ccc(-c2csc(Nc3ccc(S(=O)(=O)Nc4nccs4)cc3)n2)cc1C,inactive,inactive,4.32 µM (active)
Cc1ccc(-c2cc(C(=O)Nc3ccc4[nH]ccc4c3)c3ccccc3n2)cc1C,,inactive,8.63 µM (active)
O=C(Nc1nc(-c2ccccc2)cs1)c1ccncc1NS(=O)(=O)c1c(F)cc(F)cc1F,,inactive,3.43 µM (active)
Cc1ccc(-c2cc(C(=O)Nc3ccc(S(N)(=O)=O)cc3)c3cccc(C)c3n2)cc1C,inactive,,17.2 µM (active) and 6.85 µM (active)
Cc1ccc(S(=O)(=O)Nc2cnccc2C(=O)Nc2ccc3ccccc3c2)cc1,inactive,,6.11 µM (active)
Cc1ccc(S(=O)(=O)Nc2cnccc2C(=O)Nc2nc(-c3ccc(Cl)cc3)cs2)cc1,inactive,23.5 µM (active),2.17 µM (active)
Cc1ccc(S(=O)(=O)Nc2cnccc2C(=O)Nc2nc(-c3cc(Br)cs3)cs2)cc1,inactive,,2.17 µM (active)
Cc1ccc(S(=O)(=O)Nc2cnccc2C(=O)Nc2nc(-c3ccc4c(c3)CCCC4)cs2)cc1,,20.9 µM (active),2.17 µM (active)
Cc1ccc(S(=O)(=O)Nc2cnccc2C(=O)Nc2nc3ccccc3s2)cc1,,inactive,3.43 µM (active)
Cc1ccc(-c2cc(C(=O)Nc3cccc(S(=O)(=O)Nc4nccs4)c3)c3ccccc3n2)cc1C,,inactive,3.06 µM (active)
Cc1ccc(S(=O)(=O)Nc2ccc(OC(F)(F)F)cc2C(=O)Nc2nc(-c3ccccc3)cs2)cc1,,,2.43 µM (active)
O=C(C[C@H]1CC[C@@H](C(=O)Nc2ccc(S(=O)(=O)Nc3nccs3)cc2)C1)c1ccccc1,,,19.3 µM (active)
Cc1ccc(S(=O)(=O)Nc2cnccc2C(=O)Nc2nc(-c3cccc(F)c3)cs2)cc1,,20.9 µM (active),1.37 µM (active)
Cc1ccc(S(=O)(=O)Nc2ccccc2C(=O)Nc2cnc(-c3ccccc3)cn2)cc1,,16.6 µM (active),3.43 µM (active)
Cc1ccc(-c2cc(C(=O)Nc3ccc(S(=O)(=O)O)cc3)c3ccccc3n2)cc1C,,,13.7 µM (active)
CCc1ccc(S(=O)(=O)Nc2cnccc2C(=O)Nc2nc(-c3ccccc3)cs2)cc1,,20.9 µM (active),1.72 µM (active)
Cc1ccc(-c2cc(C(=O)NCc3ccc(S(N)(=O)=O)cc3)c3ccccc3n2)cc1C,,inactive,9.68 µM (active)
Cc1ccc(S(=O)(=O)Nc2cnccc2C(=O)Nc2nc(-c3cccnc3)cs2)cc1,,inactive,13.7 µM (active)
O=S(=O)(Nc1nccs1)c1ccc(Nc2nc(-c3ccc(-c4ccccc4)cc3)cs2)cc1,,inactive,1.93 µM (active)
COc1ccc(C(=O)Nc2nc(-c3ccccc3)cs2)c(NS(=O)(=O)c2ccc(C)cc2)c1,,13.2 µM (active),1.37 µM (active)

Compound,outcome [1],Potency [2],Potency [3]
CC(=O)Nc1ncc(S(=O)(=O)Nc2cnccc2C(=O)Nc2nc(-c3ccccc3)cs2)s1,,inactive,10.9 µM (active)
CNS(=O)(=O)c1ccc(NC(=O)c2cc(-c3ccc(C)c(C)c3)nc3ccccc23)cc1,,inactive,4.85 µM (active)
COc1ccccc1S(=O)(=O)Nc1cnccc1C(=O)Nc1nc(-c2ccccc2)cs1,,inactive,13.7 µM (active)
Cc1ccc(S(=O)(=O)Nc2ccc(Cl)c(C(=O)Nc3nc(-c4ccccc4)cs3)c2)cc1,,inactive,2.43 µM (active)
CCCOC1CCC(C(=O)Nc2ccc([S+](=O)([O-])Nc3nccs3)cc2)CC1 (centres undefined),,inactive,inactive
Cc1ccc(S(=O)(=O)Nc2ncccc2C(=O)Nc2nc(-c3ccccc3)cs2)cc1,,,3.43 µM (active)
CCCCC1CCC(C(=O)Nc2ccc(S(=O)(=O)Nc3nccs3)cc2)CC1 (centres undefined),,inactive,4.85 µM (active)
O=C(Nc1ccc(S(=O)(=O)Nc2nccs2)cc1)c1ccc(-c2ccccc2)cc1,,inactive,24.3 µM (active)
O=C(Nc1nc(-c2ccccc2)cs1)c1ccncc1NS(=O)(=O)c1cccc(Cl)c1,,inactive,3.85 µM (active)
Cc1ccc(C(=O)Nc2ccc(S(=O)(=O)Nc3nccs3)cc2)cc1C,,inactive,24.3 µM (active)
Cc1ccc(-c2cc(C(=O)Nc3ccc(S(=O)(=O)Nc4ccccn4)cc3)c3ccccc3n2)cc1C,,inactive,4.32 µM (active)
CCC(=O)OC1CCC(C(=O)Nc2ccc([S+](=O)([O-])Nc3nccs3)cc2)CC1 (centres undefined),,inactive,inactive
Cc1ccc(S(=O)(=O)Nc2ccccc2C(=O)Nc2ncc(-c3ccccc3)o2)cc1,,4.69 µM (active),2.43 µM (active)
Cc1ccc(S(=O)(=O)Nc2ccc(C(=O)Nc3nc(-c4ccccc4)cs3)cc2Cl)cc1,,,2.17 µM (active)
Cc1ccc(S(=O)(=O)Nc2cc([N+](=O)[O-])ccc2C(=O)Nc2nc(-c3ccccc3)cs2)cc1,,,0.968 µM (active)
CCCc1ccc(-c2csc(NC(=O)c3ccncc3NS(=O)(=O)c3ccc(C)cc3)n2)cc1,,20.9 µM (active),1.53 µM (active)
O=C(Nc1nc(-c2ccccc2)cs1)c1ccncc1NS(=O)(=O)c1ccc(Cl)cc1,,inactive,1.53 µM (active)
O=C(Nc1nc(-c2ccccc2)cs1)c1ccncc1NS(=O)(=O)c1ccc(-c2ccccc2)cc1,,,1.53 µM (active)
CC(C)Cc1ccc(-c2csc(Nc3ccc(S(=O)(=O)Nc4nccs4)cc3)n2)cc1,,inactive,5.44 µM (active)
Cc1ccc(-c2cc(C(=O)Nc3cccnc3)c3ccccc3n2)cc1C,,inactive,19.3 µM (active)
Cc1ccc(-c2cc(C(=O)Nc3ccc(S(=O)(=O)N(C)Cc4nccs4)cc3)c3ccccc3n2)cc1C,,,3.85 µM (active)
O=C(Nc1nc(-c2ccccc2)cs1)c1ccncc1NS(=O)(=O)c1ccccc1Cl,,inactive,1.53 µM (active)

# From PubChem BioAssay (NCATS)
